The values that follow come from PubChem BioAssay (EPA / NIEHS).

Calls of active or inactive are those of the source. The calls were made as follows: active = hit-call score of the fitted dose curve at least 0.9, where 1 is the maximum; inactive = score below 0.9.

As a reminder, the AC50 is the midpoint of the concentration-response curve, whichever way the signal moves.

Read-out in the experiment: NAD(P)H dehydrogenase [quinone] 1 (NQO1), NQO1 (gene 1728)
In words: LTEA_HepaRG_NQO1: Life Technologies and Expression Analysis (LTEA) Assay for NAD(P)H dehydrogenase [quinone] 1 (NQO1) using HepaRG (AID 2283526). Particulars: mRNA level, 48 h; actives raise or lower the signal. The procedure:
LTEA_HepaRG is a cell based, multiplexed-readout assay that uses HepaRG, a human liver cell line, with measurements taken at 48 hours after chemical dosing on a 96-well plate.LTEA_HepaRG_NQO1 is one of 102 assay component(s) measured in the LTEA HepaRG cell culture assay. It is a marker of Diseases associated with NQO1 include Tardive Dyskinesia and Childhood Leukemia.Data from the assay component LTEA_HepaRG_NQO1 was analyzed into 1 endpoint. This assay endpoint, LTEA_HepaRG_NQO1, was analyzed with bidirectional fitting relative to DMSO as the negative control and baseline of activity. Using a type of inducible reporter, measures of mRNA induction for gain or loss-of-signal activity can be used to understand regulation of transcription factor activity. To generalize the intended target to other relatable targets, this assay endpoint is annotated to the oxidoreductase intended target family, where the subfamily is quinone-acceptor.
A total of 1060 chemcials from the ToxCast library were tested in eight-point concentration-response experiments. Cell culture and cytotoxicity assays were conducted at Thermo Fisher Scientific's Custom Services facility (Madison, WI). A single lot of human HepaRG cells (Thermo Fisher Scientific, Frederick, MD) was used for the cell culture experiments. 96-well format collagen type I coated plates of human HepaRG cells were prepared using established methods. Briefly, cryopreserved HepaRG cells were thawed, plated at a density of approximately 100,000 cells/well in HepaRG Thaw, Plate, and General Purpose media (HPRG770, Thermo Fisher Scientific), and incubated for 48 hours. 0.5% DMSO was selected as vehicle control to balance the requisite need of DMSO in HepaRG cultures to maintain differentiation (for example, baseline metabolism, proportions of hepatocytes vs. cholangiocytes), while enabling further hepatic receptor pathway activation (for example, PXR and CAR) in response to chemical exposure. 48 hours after plating, the culture medium was replaced with HepaRG Serum-Free Incudtion Media. Cells were exposed to each test chemical in duplicate and maintained in CO2 incubators for another 48 hours. Chemical plates were thawed to room temperature and 200x concentrations of treatment groups were prepared. 8-point conentration-reponse curves were made with the highest exposure at 100 uM, followed by half-log dilutions, all in 0.5% DMSO. Each test plate contained variouse controls, induction positive controls (1mM phenobarbital), cytotoxicity positive controls ([…] aflatoxin B1), vehicle controls (0.5% DMSO), and total lysis controls (0.5% DMSO). Cell morphology images were taken using an Essen IncuCyte FLR automated microscope, with six 96-well plates imaged in about 24 minutes. Images were captured and exported and JPEG files. Spent culture media was transfered to black-well plates for the LDH assay, and remaining media was sorted at -80 C for later use. Cells were treated with RLT buffer and frozen until shipped for gene expression analysis. Total RNA was isolated from the cell suspension in 75 uL of Buffer RLT (Qiagen, Germantown, MD 20874) by Quintiles/Expression Analysis (Durham, NC) using a custom isolation procedure. Total RNA from each plate well was transferred to a preamplification plate. Fluidigm's 96.96 Dynamic ArrayTM (Fluidigm, Amsterdam, the Netherlands) technology was used for gene expression analyses by quantitative reverse transcription polymerase chain reaction (qRT-PCR, performed by Quintiles/Expression Analysis, Durham, NC)89. Standard TaqManTM Assays (Applied Biosystems/ThermoFisher Scientific, Foster City, CA) were used to assess the expression of 93 genes selected based on their selectivity and sensitivity to important hepatic receptors known to be modulated by environmental chemicals; importance in human hepatocyte functionality; and hepatotoxicity. […]
For `CCCCCCCCOc1ccc(C(=O)c2ccccc2)c(O)c1`, the result was inactive. As to `CO[C@H]1/C=C/O[C@@]2(C)Oc3c(C)c(O)c4c(O)c(c(/C=N/N5CCN(C)CC5)c(O)c4c3C2=O)NC(=O)/C(C)=C\C=C\[C@H](C)[C@H](O)[C@@H](C)[C@@H](O)[C@@H](C)[C@H](OC(C)=O)[C@@H]1C`, the result was inactive. Same read-out and setting: next, `CCCCOC(=O)CC(CC(=O)OCCCC)(OC(C)=O)C(=O)OCCCC`: “inactive”. Still for that read-out and setting: next, `O=C(O)Cn1c(=O)n(Cc2ccc(Br)cc2F)c(=O)c2ccc(Cl)cc21`: “inactive”. As for `Cc1ccc2oc(CN(Cc3ccccc3)C(=O)Nc3c(F)cc(F)cc3F)c(-c3ccc(Cl)cc3)c2c1`, the call was inactive.

Consider `Cc1c2ccccc2c(C)c2c1ccc1ccccc12`, for which the compound was classed as inactive. In the case of `CC(C)(O)c1ccc(CNC(=O)c2cccnc2Oc2ccc3nonc3c2)cc1`, the compound was called inactive. The same measure, in the same setting: as for `Cc1ncc(CO)c(CO)c1O`, the entry is “inactive”. Same read-out and setting: as for `O=C(O)c1ccccc1C(=O)OCc1ccccc1`, the entry is “inactive”; as for `Cc1cc2c(cc1C(F)(F)F)N(C(=O)Nc1ccc(Oc3cccnc3C)nc1)CC2`, “inactive”; as for `CCN(Cc1cccnc1)C(=O)c1cccc(Cl)c1[C@]1(C)C(=O)N(Cc2ccc(OC)cc2OC)c2ccc(Cl)cc21`, “inactive”. Regarding `CC(=O)N1CCN(c2ccc(OC[C@H]3CO[C@](Cn4ccnc4)(c4ccc(Cl)cc4Cl)O3)cc2)CC1`, the compound was classed as inactive. In the case of `CC(C)(C)c1csc(-c2cc3cc(OCc4ccccc4CC(=O)O)ccc3o2)n1`, the half-maximal activity concentration (AC50) is 93.4 µM (active).

Turning to `CN1C(=O)CC[C@H]1c1cccnc1`, the result was inactive. On the same count and under the same terms, next, `O=c1c(-c2ccc(O)cc2)coc2cc(O)cc(O)c12`: “inactive”. The same measure, in the same setting: next, `CCCOC(=O)c1cc(O)c(O)c(O)c1`: “inactive”; `Oc1ccccc1`: “inactive”. Consider `CCCCCCCCN(C)CCCCCCCC`, for which the call was inactive. On the same count and under the same terms, as for `CC1(C)NC(=O)N(c2ccc([N+](=O)[O-])c(C(F)(F)F)c2)C1=O`, the entry is “inactive”; as for `CCCCCCCCCCCO`, “inactive”.

With `CN(C[C@@H](CC[N+]12CCC(C3CCCCC3)(CC1)CC2)c1ccc(Cl)c(Cl)c1)C(=O)c1cc(C(F)(F)F)cc(C(F)(F)F)c1`, the call was inactive.

With `CC[C@H](NC(=O)c1cc(F)ccc1NS(=O)(=O)c1cccc2cccnc12)c1ccccc1`, the compound was classed as inactive.

On to `O=C(O)c1ccccc1-n1cc(C(=O)O)c(=O)c2cc(Nc3c(F)cc(F)cc3Cl)c(Cl)cc21`, for which the compound was called inactive. The same measure, in the same setting: as for `C[C@]12CC[C@@H]3c4ccc(O)cc4CC[C@H]3[C@@H]1CC[C@H]2O`, the entry is “inactive”; as for `Clc1ccccc1C(c1ccccc1)(c1ccccc1)n1ccnc1`, “inactive”.

As to `Cc1oc2c(NC(=O)c3c(Cl)cccc3Cl)cccc2c1C(C)(C)O`, the outcome was inactive. The same measure, in the same setting: next, `CCCCCCCCOC(=O)c1cc(O)c(O)c(O)c1`: “inactive”; `CCCCCCCC[Si](OCC)(OCC)OCC`: “inactive”; `OCCO`: “inactive”. Still for that read-out and setting: next, `Cc1cn([C@H]2C[C@H](N=[N+]=[N-])[C@@H](CO)O2)c(=O)[nH]c1=O`: “inactive”; `O=C(O)Cc1cc(I)c(Oc2ccc(O)c(I)c2)c(I)c1`: “inactive”.

`COc1cc(C(=O)NC2CCN(C)CC2)ccc1Nc1ncc2c(n1)N(C1CCCC1)CC(F)(F)C(=O)N2C`: the compound was classed as inactive. As for `O=C(OCCCCCCOC(=O)c1ccccc1)c1ccccc1`, the compound was called inactive. The same measure, in the same setting: as for `O=c1[nH]sc2ccccc12`, the entry is “inactive”; as for `CCO[Si](CCCNC(N)=O)(OCC)OCC`, “inactive”; as for `O=C1CCC(C2CCCCC2)CC1`, “inactive”. Consider `CCCCCc1ccc(N)cc1`, for which the call was inactive. For `Cc1ccc(C(C)C)cc1`, the call was inactive.

Regarding `Oc1ccc2ccccc2c1`, the outcome was inactive.

In the case of `CCCCCCCCCCCC[N+](C)(C)C`, the compound was classed as inactive.
